Screen size: about 300,000 compounds; about 37,000 (12%) were called active. Rule as the data show it: active = max response mostly above about 13% (no sharp cut-off); inactive = mostly below about 14%. Shown is part of a subset that was picked to be rich in actives.
Assay: Cycloheximide Counterscreen for Small Molecule Inhibitors of Shiga Toxin; also: read at 38.3 µM for the half of the compounds with a filed dose; 0% is about no effect
Conditions: cell reporter, cycloheximide protein synthesis inhibition counterscreen; active compounds read high

SMILES	max response
COCCN(C(=O)C(C)C)c1nnc(-c2ccc(C(C)(C)C)cc2)s1	13.2% (inactive)
COC(=O)c1cnc(Nc2cc(C)ccc2OC)c2ccccc12	-3.28% (inactive)
CCOC(=O)COn1c(=O)c(-c2ccc(OCC)cc2)[n+]([O-])c2ccccc21	21.8% (active)
Nc1nonc1-n1nnc(C(=O)N/N=C/c2cc(Br)ccc2O)c1CSC1=NCCS1	-2.34% (inactive)
C=CCNc1nc(C)nc(OC)n1	-3.36% (inactive)
CCCN(CCC)C(=S)Nc1cc(C(=O)OC)ccc1C(=O)OC	-1.36% (inactive)
CCOc1ccccc1CN1CCN(C2CCC2)CC1CCO (configuration not stated)	-0.61% (inactive)
COC(=O)c1ccc(C23CC4(C2)[C@H](CN(Cc2cccnc2)[C@@H]4c2ccccc2)C3c2ccc(Cl)nc2)cc1 (some centres not stated)	-2.32% (inactive)
CCOc1cc(C)c(S(=O)(=O)NCc2ccccn2)cc1C	-2.56% (inactive)
COc1ccccc1C(=O)N(Cc1ccc(C)o1)C1CCS(=O)(=O)C1 (configuration not stated)	1.49% (inactive)
COc1ccc2[nH]c(=O)c(-c3noc(-c4ccc(F)cc4)n3)cc2c1	41% (active)
O=C(CSc1nc2ccccc2o1)N1CCN(c2ccccc2)CC1	-3.14% (inactive)
O=C(NC(=S)Nc1ccc(NC(=O)c2cccs2)cc1)c1ccc([N+](=O)[O-])cc1	0.608% (inactive)
CCCCOc1ccc(CSC(=N)N)cc1[N+](=O)[O-]	-3.27% (inactive)
COc1ccc(-c2csc(N3CCN(Cc4ccc5c(c4)OCO5)CC3)n2)cc1	-4.44% (inactive)
O=C(NCCC1=CCCCC1)C1CCN(Cc2cnn(-c3ccccc3)c2-n2cccc2)CC1	18.2% (inactive)
CC(C)=CCN1CCN(Cc2cc3ccccc3[nH]2)CC1CCO (configuration not stated)	-3.61% (inactive)
O=C(c1cccs1)N1CCN(C(=O)N2CCOCC2)CC1	-2.36% (inactive)
CCOc1c2ccc(C(=O)NCc3ccc(OC(F)(F)F)cc3)cc2nn1C	-3.46% (inactive)
Cc1ccc(NS(=O)(=O)c2cn(C)c(=O)n(C)c2=O)c(C)c1	-0.304% (inactive)
CSCc1nnc(NC(=O)c2ccc(S(=O)(=O)N3CCCCC3C)cc2)o1 (configuration not stated)	-2.84% (inactive)
CCc1nnc(NC(=O)CCC(=O)N2CCN(c3cc(C)ccc3C)CC2)s1	-5.72% (inactive)
O=C(Nc1ccccc1N1CCOCC1)c1csc2c1CCCC2	8.7% (inactive)

SMILES	max response
CCn1c(SCC(=O)Nc2ccc3c(c2)OCCO3)nnc1-c1ccncc1	2.74% (inactive)
COc1ccc(-c2cc(C(F)(F)F)nc(SCC(=O)Nc3ccc4c(c3)OCO4)n2)cc1OC	0.778% (inactive)
COc1ccc(C(=O)/C=C/Nc2ccccn2)cc1	2.25% (inactive)
Cc1cccc(C(=O)OC(C)CN2CCN(C)CC2)c1 (configuration not stated)	41.3% (active)
Cc1ccc(NC(=O)CSc2nnc(CNC(=O)c3ccccc3F)o2)cc1Cl	7.13% (inactive)
COc1cccc(-c2noc(C3CCCN(C(=O)c4ccc(F)cc4)C3)n2)c1 (configuration not stated)	20.6% (active)
NC(=O)Cc1ccc2sc(-c3ccccc3)nc2c1	75.6% (active)
CN(CC(=O)Nc1ccc(F)cc1)CC(=O)Nc1ccc(Cl)c(S(=O)(=O)N2CCOCC2)c1	-2.41% (inactive)
Cc1ccc(-n2c(O)c(C=NCC3CCCO3)c(=O)[nH]c2=O)c(C)c1 (configuration not stated)	-0.95% (inactive)
CC1(C)SC2C(NC(=O)COc3ccccc3)C(=O)N2C1C(=O)O (configuration not stated)	-0.647% (inactive)
CCOC(=O)CNc1nc(Cl)nc(Nc2ccccc2)n1	45.2% (active)
Cc1ccc(S(=O)(=O)N(CC(=O)NCc2ccco2)c2ccccc2C)cc1	-4.61% (inactive)
COc1ccc(OC)c(NC(=S)N2CCc3ccccc3C2)c1	9.77% (inactive)
Cc1ccc(Cl)c(OCC(=O)NN2CCN(C)CC2)c1	-2.49% (inactive)
Cc1cc(NC(=O)COC(=O)c2ccc(F)c(S(=O)(=O)N3CCOCC3)c2)no1	-2.52% (inactive)
COc1ccccc1CN1CC(C(=O)NCCc2cn[nH]c2)CCC1=O (configuration not stated)	12.3% (active)
CC(Sc1nnnn1C)C(=O)NC(=O)NC1CCCCC1 (configuration not stated)	0.707% (inactive)
COc1ccc(O)c(C(=O)c2cnc3onc(C(C)C)c3c2)c1	26.6% (active)
Cn1ncc2c(N3CCCCC3)nc(NCCCO)nc21	-5.17% (inactive)
c1ccc(C2CNCc3c2ccc2ccccc32)cc1 (configuration not stated)	-1.66% (inactive)
CCOc1ccc(N(C(=O)c2snc(C(N)=O)c2N)C(C(=O)NCC2CCCO2)c2c[nH]c3ccccc23)cc1 (configuration not stated)	1.95% (inactive)
Cc1ccc(NC(=O)CC(=O)Nc2ccc(C)cc2)cc1	-2.02% (inactive)
Cc1ccc(N(Cc2cc(=O)[nH]c3ccccc23)C(=O)CCl)cc1	-3.54% (inactive)

SMILES	max response
CC(C)[C@H](NC(=O)N1CCn2c1nc1ccccc12)C(=O)NC1CC1	12.8% (active)
CCOc1ccc(CN(C)C(=O)c2ccc(=O)[nH]c2)cc1	-4.67% (inactive)
Cn1cc(CCC(=O)NC2CC2)c2ccccc21	-2.88% (inactive)
COc1cccc(OCC(=O)Nc2ccccc2C(N)=O)c1	34.1% (active)
CC(=O)c1sc(N/N=C/c2ccc(C(C)C)cc2)nc1C	43% (active)
CC(=O)Nc1ccn(Cc2c(F)cccc2Cl)n1	18.4% (active)
COc1ccc(/C(N)=N/OC(=O)Oc2ccccc2)cc1	-4.11% (inactive)
COc1ccc(CCNC2=C(Cl)C(=O)N(Cc3ccccc3)C2=O)cc1OC	5.5% (inactive)
Cc1ccc(-c2cccc([C@H]3[C@@H]4C=CC[C@@H](C)[C@@H]4C(=O)N3Cc3ccccc3)c2)cc1	2.34% (inactive)
Cc1ccc(NS(=O)(=O)c2ccc3c(c2)NC(=O)CO3)cc1	-9.63% (inactive)
CCOC(=O)c1c(NC(=S)NC)sc2c1CCCC2	20.2% (inactive)
O=C(COc1ccc2oc3c(c2c1)CCCC3)Nc1ccccn1	28.6% (active)
Cc1cc(NC(=O)CCC2COc3ccccc3O2)no1 (configuration not stated)	14.1% (active)
Cc1ccc(NS(=O)(=O)c2ccc(C(C)(C)C)cc2)cn1	-1.83% (inactive)
Cc1cccn2c(=O)c3cc(C(=O)NCCN4CCOCC4)c(=N)n(Cc4cccnc4)c3nc12	-3.88% (inactive)
O=c1c2ccccc2nc(-c2ccco2)n1-c1ccc(Br)cn1	-3.55% (inactive)
O=C(Nc1nnc(S(=O)(=O)N2CCCCCC2)s1)c1cccc(Br)c1	-2.43% (inactive)
N#Cc1c(-c2ccccc2)c(-c2ccccc2)n[nH]c1=O	0.547% (inactive)
CCO[C@H]1OC(C(=O)NCc2ccccc2)=C[C@@H](c2coc3ccccc3c2=O)[C@@H]1CCCO	-1.05% (inactive)
Cc1cc(C)n2nc(CNS(=O)(=O)c3c(F)c(F)c(F)c(F)c3F)nc2n1	1.02% (inactive)
Cc1nn(C)cc1/C=C1\CCC/C(=C\c2cn(C)nc2C)C1=O	18.2% (active)
Fc1ccc(/C=N/Nc2nc(-c3cccnc3)nc3ccccc23)cc1	46.2% (active)
S=C(Nc1ccc(Br)cc1Cl)N1CCC2(CC1)OCCO2	20.3% (active)

SMILES	max response
CC(O)c1cccc(NC(=O)Cc2cccc3ccccc23)c1 (configuration not stated)	-1.49% (inactive)
Cc1ccccc1NC(=O)c1ccc(COc2ccc3c(C)cc(=O)oc3c2)cc1	-0.998% (inactive)
CNc1ccc(SC#N)cc1	-2% (inactive)
COc1ccccc1C(=O)Nc1cccc(C(=O)N2CCOCC2)c1	-2.39% (inactive)
O=C(CSc1nnc2ccccn12)c1ccccc1	49.5% (active)
COc1cc(C(=S)N2CCOCC2)cc(OC)c1OC(=O)c1cc([N+](=O)[O-])c(C)c([N+](=O)[O-])c1	-3.02% (inactive)
COc1cccc(CC2(CO)CCCN(CC3=Cc4cc(OC)ccc4OC3)C2)c1 (configuration not stated)	-0.657% (inactive)
O=C(Nc1ccccc1)C1CCN(C(=O)c2ccc(Br)cc2)CC1	11.6% (inactive)
COc1ccc(CC(NC(C)=O)C(=O)NC2CCN(C(=O)C3CC3)CC2)cc1OC (configuration not stated)	-7.16% (inactive)
COc1ccc2[nH]cc(CCN3C(=O)c4ccc(C(=O)O)cc4C3=O)c2c1	21.7% (active)
COc1ccc2nc(NC(=O)NC3CCCCC3)sc2c1	47.7% (active)
O=C(Nc1ncc2c(n1)CC(c1ccco1)CC2=O)c1ccc(Cl)cc1 (configuration not stated)	-2.44% (inactive)
COc1ccccc1C(=O)Nc1nc2nc(-c3ccccc3)cc(=O)n2[nH]1	9.7% (inactive)
Cc1cccc(CSc2nc3c(c(=O)n2C)SCC3)c1	8.73% (inactive)
CC(=O)NCCc1ccc(S(=O)(=O)Nc2ccc(C)c(S(=O)(=O)N3CCOCC3)c2)cc1	-9.24% (inactive)
O=C(NCCOCc1ccc(Cl)cc1)c1ncn[nH]1	-5.7% (inactive)
CCOC(=O)CSc1nnc(-c2cccc(Br)c2)o1	-2.27% (inactive)
CCc1ccccc1NC1c2ccccc2C(=O)N1c1cccnc1 (configuration not stated)	1.65% (inactive)
Oc1ccccc1N1CCN(c2ncnc3sc(-c4ccccc4)cc23)CC1	9.53% (inactive)
O=C(NCc1cccs1)c1ccc(Br)o1	6.23% (inactive)
O=C(Nc1cnccn1)c1cccnc1	-3.29% (inactive)
O=S(=O)(c1cccc(-c2nnc3n2CCCCC3)c1)N1CCOCC1	-0.622% (inactive)
COc1ccccc1/C=C/C(=O)NC1CC2CCC1C2 (configuration not stated)	14.3% (active)
